Assay [1] in a line: viability loss in pontine glioma line – cell-based, JHH-DIPG-1, MIPE4.0, CellTiter-Glo, qHTS, dose response (AID 1347062; cut-off not given, nearly all actives have AC50 up to about 27 µM;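 as to AC50: cells exposed to compound for two days before readout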). To be noted: JHH-DIPG-1 viability, CellTiter-Glo ATP luminescence. For orientation: ATP-based viability assays read luminescence as a measure of living cells.
Assay [2] in a line: blockers of polyQ-driven CASP3 activation – cell-based (AID 1583). Particulars: polyglutamine-induced caspase-3 activation, cell assay; stronger effect = higher value;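 tested at 10 µM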.
Assay [3] is described as follows: yeast 75Q aggregation reduction – 75Q-TubU reporter (AID 1593). To be noted: Yeast 75Q polyglutamine aggregation reporter.
The nature of assay [4]: restoration of touch response, mutant HTT neurons – whole organism, C. elegans mechanosensory neurons, N-terminal huntingtin (AID 1599). Particulars: C. elegans polyQ-huntingtin mechanosensory neurons, stronger effect = higher value.
A short description of assay [5]: blockers of cytochrome c efflux from mitochondria – biochemical, purified mitochondria (AID 1603).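 Also: mouse liver mitochondria challenged with calcium chloride; signal normalized to the plate average as 100%.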 To be noted: stronger effect = lower value.
A short description of assay [6]: polyglutamine aggregate formation blockers (AID 1604). To be noted: polyglutamine-induced protein aggregation inhibition assay; stronger effect = higher value; tested at 2.5 µM.
Assay [7] is described as follows: glutamate transport activators, MN-1 cells, MN-1 cell line (AID 1612).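 Also: tested at 1 µM final; 0% = mean of DMSO vehicle wells on each plate; positive means more glutamate uptake than control and negative means less.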 Particulars: MN-1 motor neuron cells, stronger effect = higher value.
Assay [8] is described as follows: 75Q-TubH aggregate inhibition, S. cerevisiae, yeast (AID 1616). Particulars: S. cerevisiae 75Q-TubH polyglutamine aggregation suppression; stronger effect = higher value.
Assay [9] can be described thus: compounds altering viability of human ES cells (AID 493140).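 Also: cells exposed to compounds for four days before counting.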 Particulars: human embryonic stem cell survival screen; stronger effect = higher value.
Assay [10] can be described thus: chitosan synthesis blockers in C. neoformans – flow cytometry, Cibacron Brilliant Red staining (AID 1347148).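 Also: compound exposure lasted three days at 37 degrees C.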 To be noted: Cryptococcus neoformans chitosan, stronger effect = lower value; at 10 µM unless noted.

Molecules are shown by their SMILES. Values joined by “and” are separate entries in the source; they are usually repeats but may differ in a detail not shown here. Identical values can stand only once. Inconclusive results are not listed. For part of these data: Results with a measured potency or affinity are listed apart. Active and inactive are the calls of the source. Unless noted, no rule for the calls is given here.

In the case of `CN(C)CC[C@H](c1ccc(Cl)cc1)c1ccccn1`, the result in assay [1] was inactive.
As usually defined, the inhibition is the change of the read-out against control, counted positive when it falls. With `OC(c1cc(C(F)(F)F)nc2c(C(F)(F)F)cccc12)C1CCCCN1` (stereo not drawn), the inhibition in assay [2] came to 50.1%. For the same molecule, the score in assay [3] is 1.42. In assay [4], this molecule displayed a rescue above control of 0. Moreover, the cytochrome c release ratio in assay [5] stood at 2.44. Moreover, the inhibition of aggregation in assay [6] is -19.6%. For the same molecule, in [7], the glutamate uptake change was -3.13%. Moreover, the aggregation suppression score in assay [8] worked out at 1.65. Further, the survival in [9] was 3.83 (inactive).
A word on the AC50: it is the concentration at which the activity in the assay is half-maximal. `COc1ccc2nc3cc(Cl)ccc3c(Nc3cc(CN4CCCC4)c(O)c(CN4CCCC4)c3)c2n1`: in assay [1], the AC50 is 20.9 µM (active).
As for `Cc1coc2c1C(=O)C(=O)c1c-2ccc2c1CCCC2(C)C`, the fold fluorescence in assay [10] is 3.12 [at 169.9 µM] (inactive).
For `N#C[C@@H]1C[C@@H]2C[C@@H]2N1C(=O)[C@@H](N)C12CC3CC(CC(O)(C3)C1)C2`, the molecule was classed as inactive in assay [1].
`CC(NCCc1ccc(O)cc1)C(O)c1ccc(O)cc1` (stereo not drawn): the molecule was classed as inactive in assay [1].
Same read-out and setting: with `CC1(C)CCC[C@]2(C)[C@H]3CC(=O)O[C@]3(C)CC[C@@H]12` the entry was “inactive”.
Take `C=CC[C@@H]1/C=C(\C)C[C@H](C)C[C@H](OC)[C@H]2O[C@@](O)(C(=O)C(=O)N3CCCC[C@H]3C(=O)O[C@H](/C(C)=C/[C@@H]3CC[C@@H](O)[C@H](OC)C3)[C@H](C)[C@@H](O)CC1=O)[C@H](C)C[C@@H]2OC`: the inhibition in assay [2] is -0.04%. This molecule also displayed a score in assay [3] of -0.08. This molecule returned a rescue above control in [4] of 0. In addition, the cytochrome c release ratio in [5] worked out at 2.76. Moreover, the inhibition of aggregation in assay [6] amounted to 0%. Also, in [7], the glutamate uptake change is 0%. Besides, in [8], the aggregation suppression score was 0.207.
`CC(C)(CO)[C@@H](O)C(=O)NCCC(=O)O`: in assay [1], the result was inactive.
In the case of `CN[C@@H]1[C@H](O[C@H]2[C@H](O[C@@H]3[C@@H](O)[C@H](O)[C@@H](N=C(N)N)[C@H](O)[C@H]3N=C(N)N)O[C@@H](C)[C@]2(O)C=O)O[C@@H](CO)[C@H](O)[C@H]1O`, the survival in assay [9] is 20.6 (inactive).
`O=C(O)c1ccccc1Nc1ccccc1`: in assay [10], the fold fluorescence is 3.75 [at 234.5 µM] (inactive).
`c1ccc(C2CN3CCSC3=N2)cc1` (stereo not drawn): the survival in [9] is 5.17 (inactive) and 92.1 (inactive).
Consider `O=C(O)C1CCCNC1` (stereo not drawn), for which the inhibition in [2] worked out at 28%. Also, in [3], the score was 2.59. For the same molecule, the rescue above control in [4] is -9.05. Besides, the cytochrome c release ratio in [5] turned out to be 1.08. In [6], the inhibition of aggregation is 41.5%. Further, in assay [7], the glutamate uptake change is -1.16%. The same molecule had an aggregation suppression score in assay [8] of 1.59.
Consider `CCCCC[C@H](CC(=O)NO)C(=O)N[C@H](C(=O)N1CCC[C@H]1CO)C(C)C`, for which the inhibition in assay [2] is -22.9%. This molecule also gave a score in [3] of 1.1. Further, the rescue above control in [4] came out at 7.47. Further, the cytochrome c release ratio in [5] was 0.78. The inhibition of aggregation in assay [6] is 14.3%. For the same molecule, the glutamate uptake change in assay [7] worked out at 9.77%. The molecule further returned an aggregation suppression score in assay [8] of 1.26.
In the case of `CC(C)Cc1ccc([C@H](C)C(=O)O)cc1`, the survival in assay [9] is 6.58 (inactive).
Take `C[C@@H]1CC2C3CCC4=CC(=O)C=C[C@]4(C)[C@@]3(F)[C@@H](O)C[C@]2(C)[C@@]1(O)C(=O)CO` (stereo partly drawn): the inhibition in [2] was -20.4%. For the same molecule, in assay [3], the score came out at 1.07. The rescue above control in assay [4] is -7.18. Further, in [5], the cytochrome c release ratio amounted to 0.84. Besides, the inhibition of aggregation in assay [6] came to 31.7%. The glutamate uptake change in assay [7] was found to be 53.3%. In assay [8], this molecule yielded an aggregation suppression score of 1.35. For the same molecule, the fold fluorescence in [10] was 10.5 [at 127.4 µM] (inactive).
As to `CO[C@@]12[C@@H]3NC3CN1C1=C(C(=O)C(N)=C(C)C1=O)[C@@H]2COC(N)=O` (stereo partly drawn), in [2], the inhibition is -29.8%. In [3], the score is 2. Besides, in assay [4], the rescue above control came to 0. Further, the cytochrome c release ratio in assay [5] amounted to 1. Besides, the inhibition of aggregation in assay [6] was found to be 29.2%. For the same molecule, the glutamate uptake change in assay [7] is 0.5%. This molecule also displayed an aggregation suppression score in assay [8] of 1.38. The fold fluorescence in assay [10] is 4.49 [at 149.6 µM] (inactive).
In the case of `CC1(C)S[C@@H]2[C@H](NC(=O)COc3ccccc3)C(=O)N2[C@H]1C(=O)O`, the inhibition in assay [2] was 4.98%. Further, the score in [3] was determined as 1.39. This molecule also registered a rescue above control in assay [4] of 1.16. Also, in assay [5], the cytochrome c release ratio is 0.65. The inhibition of aggregation in assay [6] is 70.1%. Moreover, in assay [7], the glutamate uptake change is -6.22%. Further, in assay [8], the aggregation suppression score came to 0.899.
For `CN1CCN(C(c2ccccc2)c2ccc(Cl)cc2)CC1` (stereo not drawn), the inhibition in assay [2] worked out at 9.79%. Further, the score in [3] stood at 1.32. The molecule further showed a rescue above control in [4] of 0. Moreover, in assay [5], the cytochrome c release ratio stood at 1.15. Besides, the inhibition of aggregation in assay [6] came out at 65.4%. Also, in assay [7], the glutamate uptake change came out at 11.5%. The molecule also registered an aggregation suppression score in assay [8] of 0.963. In addition, in assay [9], the survival was 1.83 (inactive).
With `COC1CC2CCC(C)C(O)(O2)C(=O)C(=O)N2CCCCC2C(=O)OC(C(C)CC2CCC(O)C(OC)C2)CC(=O)C(C)/C=C(\C)C(O)C(OC)C(=O)C(C)CC(C)/C=C/C=C/C=C/1C` (stereo not drawn), the fold fluorescence in assay [10] is 6.13 [at 54.7 µM] (inactive).
As for `CCC(NC(C)C)C(O)c1ccc(O)c(O)c1` (stereo not drawn), the survival in [9] was 6.67 (inactive).
For `N[C@H]1CONC1=O`, the survival in [9] is 1.5 (inactive).
Consider `COc1cccc2c1C(=O)c1c(O)c3c(c(O)c1C2=O)C[C@@](O)(C(=O)CO)C[C@@H]3OC1C[C@H](N)[C@H](O)[C@H](C)O1` (stereo partly drawn), for which the fold fluorescence in [10] was 5.77 [at 92 µM] (inactive).
Turning to `CC(=O)c1ccc(S(=O)(=O)NC(=O)NC2CCCCC2)cc1`, the survival in [9] is 14 (inactive).
On the same count and under the same terms, with `COc1cc(-c2ccc(N=Nc3ccc4c(S(=O)(=O)O)cc(S(=O)(=O)O)c(N)c4c3O)c(OC)c2)ccc1N=Nc1ccc2c(S(=O)(=O)O)cc(S(=O)(=O)O)c(N)c2c1O` the figure was 5.92 (inactive); with `Cc1c(C)c2c(c(C)c1O)CCC(C)(C(=O)O)O2` (stereo not drawn), 0.667 (inactive).
